Results published in PubChem BioAssay (Tox21).
Where “and” joins values, the source holds several entries; their conditions need not be identical. Equal values may be shown once. Values without a mark were called inactive. Records with an inconclusive call do not appear. A call without a number means that no potency is given here. Calls of active or inactive are those of the source. Calls come from the whole dose curve; as a rule, active = well fitted curve in the direction sought with a large enough effect in the repeat runs; inconclusive = weak or mixed curves; inactive = no such curve, though single readings can be large; an effect the other way counts as inactive or inconclusive.

Experiments:
[1] = A CellTox Green Cytotoxicity Assay to monitor cytotoxicity in HEK293 cells - 32 hour (AID 1224881); note: nearly all actives have a fitted effect of over 40% in size; note: potency is the fitted concentration of half-maximal effect
Outline: (§1)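 Cytotoxicity was tracked continuously in HEK293 cells by a DNA-binding dye excluded from viable cells. Compounds were transferred in DMSO 5 h after seeding; fluorescence was recorded at intervals up to 40 h.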

[2] = A CellTox Green Cytotoxicity Assay to monitor cytotoxicity in HepG2 cells - 0 hour (AID 1224882); note: nearly all actives have a fitted effect of over 35% in size
Outline: (§2)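 Real-time, homogeneous cytotoxicity readout: dead-cell DNA staining by CellTox Green in HepG2 monolayers, fluorescence measured at timed intervals up to 40 h of continuous compound exposure.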

[3] = A CellTox Green Cytotoxicity Assay to monitor cytotoxicity in HepG2 cells - 32 hour (AID 1224883); note: nearly all actives have a fitted effect of over 50% in size; note: potency is the fitted concentration of half-maximal effect
Outline: as §2

[4] = A CellTox Green Cytotoxicity Assay to monitor cytotoxicity in HEK293 cells - 8 hour (AID 1224884); note: nearly all actives have a fitted effect of over 35% in size
Outline: as §1

[5] = qHTS RealTime-Glo MT Cell Viability Assay in HepG2 cells - 16 hour (AID 1224885); note: nearly all actives have a fitted effect of over 50% in size; note: potency is the fitted concentration of half-maximal effect
Outline: (§3)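 Viability was tracked continuously by NanoLuc luminescence from prosubstrate reduced by living HepG2 cells, at successive time points over 40 h of compound exposure. Cells with reagent were preincubated 5 h at 37 °C before compound addition.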

[6] = A CellTox Green Cytotoxicity Assay to monitor cytotoxicity in HEK293 cells - 16 hour (AID 1224888); note: nearly all actives have a fitted effect of over 35% in size; note: potency is the fitted concentration of half-maximal effect
Outline: as §1

[7] = qHTS RealTime-Glo MT Cell Viability Assay in HepG2 cells - 0 hour (AID 1224889); note: nearly all actives have a fitted effect of over 50% in size; note: potency is the fitted concentration of half-maximal effect
Outline: as §3

[8] = A CellTox Green Cytotoxicity Assay to monitor cytotoxicity in HepG2 cells - 8 hour (AID 1224890); note: nearly all actives have a fitted effect of over 45% in size
Outline: as §2

[9] = qHTS RealTime-Glo MT Cell Viability Assay in HEK293 cells - 8 hour (AID 1224887); note: nearly all actives have a fitted effect of over 50% in size; note: potency is the fitted concentration of half-maximal effect
Outline: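 Nonlytic bioluminescent viability monitoring. HEK293 at 600 cells/well with reagent; 5 h settle; compound transfer by pintool; plates held at 37 C and read at set time points.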

[10] = qHTS RealTime-Glo MT Cell Viability Assay in HEK293 cells - 24 hour (AID 1224886); note: nearly all actives have a fitted effect of over 50% in size; note: potency is the fitted concentration of half-maximal effect
Outline: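 Viability tracked continuously by luminescence as live cells reduce a prosubstrate for NanoLuc; HEK293 cells preincubated 5 h, compound-treated at 37 C, and read at 0, 8, 16, 24, 32 and 40 h.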

Structure (SMILES)	Potency [1]	Potency [2]	Potency [3]	Potency [4]	Potency [5]	Potency [6]	Potency [7]	Potency [8]	Potency [9]	Potency [10]
C/C=C(\C)C(=O)OCCC(C)CCC=C(C)C (stereo unspecified)	inactive	inactive	inactive	inactive	inactive	inactive	inactive	inactive	–	–
CC(N)CN (stereo unspecified)	inactive	inactive	inactive	inactive	inactive	inactive	inactive	inactive	–	–
CC1CC(=O)NN=C1c1ccc(NCC(C)(C)NCC(O)COc2cc(Cl)ccc2C#N)cc1 (stereo unspecified)	inactive	inactive	inactive	inactive	inactive	inactive	inactive	inactive	–	–
CCOC(=O)c1ccccc1C	inactive	inactive	inactive	inactive	inactive	inactive	inactive	inactive	inactive	–
COc1ccc([C@@H]2Sc3ccccc3NC(=O)[C@@H]2O)cc1	inactive	inactive	–	inactive	inactive	inactive	inactive	inactive	inactive	inactive
CCOCCn1c(C2CCN(CCc3ccc(C(C)(C)C(=O)O)cc3)CC2)nc2ccccc21	inactive	inactive	–	inactive	inactive	inactive	inactive	–	inactive	inactive
Cc1cc2nc3ccc(=[N+](C)C)cc-3sc2cc1N	inactive	inactive	inactive	inactive	9.52 µM (active)	inactive	inactive	inactive	–	–
COc1ccccc1N=Nc1c(S(=O)(=O)O)cc2cc(S(=O)(=O)O)cc(NC(C)=O)c2c1O	inactive	inactive	inactive	–	inactive	inactive	inactive	inactive	inactive	–
CO[C@@]12[C@H](COC(N)=O)C3=C(C(=O)C(C)=C(N)C3=O)N1C[C@@H]1N[C@@H]12	inactive	inactive	8.49 µM (active)	inactive	3.38 µM (active)	inactive	inactive	inactive	inactive	–
N#C/C(=C1\SCC(c2ccccc2Cl)S1)n1ccnc1 (stereo unspecified)	inactive	inactive	inactive	inactive	inactive	inactive	inactive	inactive	–	–
O=C(CCCN1CCN(c2ccc(F)cc2)CC1)NC1c2ccccc2CSc2ccccc21 (stereo unspecified)	inactive	inactive	23.9 µM (active)	inactive	–	inactive	inactive	inactive	–	16.9 µM (active)
CCOC(=O)c1ccccc1OC	inactive	inactive	inactive	inactive	inactive	inactive	inactive	inactive	inactive	–
Cc1cc(C(=C2C=CC(=Nc3ccc(S(=O)(=O)O)cc3S(=O)(=O)O)C=C2)c2ccc(Nc3ccc(S(=O)(=O)O)cc3)cc2)ccc1N	inactive	inactive	inactive	inactive	inactive	inactive	–	inactive	inactive	–
COCc1c(C(C)C)nc(C(C)C)c(/C=C/[C@@H](O)C[C@@H](O)CC(=O)O)c1-c1ccc(F)cc1	inactive	inactive	338 nM (active) and 4.84 µM (active)	inactive	–	inactive	–	inactive	–	–
CNC(=S)NC	inactive	inactive	–	inactive	inactive	inactive	inactive	inactive	inactive	inactive
CCCCC/C(=C\c1ccccc1)CO	43.1 µM (active)	inactive	inactive	–	inactive	48.4 µM (active)	inactive	inactive	–	inactive
CCCCC(=O)O[C@]1(C(=O)CO)[C@@H](C)C[C@H]2[C@@H]3CCC4=CC(=O)C=C[C@]4(C)[C@@]3(F)[C@@H](O)C[C@@]21C	inactive	inactive	inactive	inactive	–	inactive	21.9 µM (active)	inactive	–	–
CC(=O)Nc1ccccc1C	inactive	inactive	inactive	inactive	inactive	inactive	inactive	inactive	–	–

Structure (SMILES)	Potency [1]	Potency [2]	Potency [3]	Potency [4]	Potency [5]	Potency [6]	Potency [7]	Potency [8]	Potency [9]	Potency [10]
CCOC(=O)C(C)Oc1ccc(Oc2nc3ccc(Cl)cc3o2)cc1 (stereo unspecified)	inactive	inactive	inactive	inactive	–	inactive	inactive	inactive	21.9 µM (active)	24.5 µM (active)
N#C/C(=C1/SC[C@@H](c2ccc(Cl)cc2Cl)S1)n1ccnc1	inactive	inactive	inactive	inactive	–	inactive	inactive	inactive	–	inactive
Cc1oc(C)c(C(=O)Nc2ccccc2)c1C	inactive	inactive	inactive	inactive	inactive	inactive	inactive	inactive	–	–
Cc1c(C(=O)NN2CCCCC2)nn(-c2ccc(Cl)cc2Cl)c1-c1ccc(Cl)cc1	inactive	inactive	inactive	inactive	inactive	inactive	inactive	inactive	–	–
CCCc1c(OCCCOc2ccc(OCC(=O)O)cc2)ccc(C(C)=O)c1O	inactive	inactive	inactive	inactive	inactive	inactive	–	inactive	–	–
c1ccc(COCc2ccccc2)cc1	inactive	inactive	inactive	inactive	inactive	inactive	inactive	inactive	inactive	–
CCOC(=O)N1CCC(n2c(=O)[nH]c3cc(Cl)ccc32)CC1	inactive	inactive	inactive	inactive	inactive	inactive	inactive	inactive	–	–
O=C(O)c1c(O)c(-c2ccccc2)nc2ccccc12	inactive	inactive	inactive	inactive	inactive	inactive	inactive	inactive	inactive	–
CCCC1C(CC)=CC(CC)=CN1c1ccccc1 (stereo unspecified)	inactive	inactive	inactive	inactive	inactive	inactive	inactive	inactive	–	–
CCc1nn(CCCN2CCN(c3cccc(Cl)c3)CC2)c(=O)n1CCOc1ccccc1	inactive	inactive	inactive	inactive	–	inactive	–	inactive	–	8.49 µM (active)
Cc1cc(S(=O)(=O)O)ccc1N=Nc1c(O)ccc2ccccc12	inactive	inactive	inactive	inactive	–	inactive	–	inactive	inactive	inactive
CC#N	inactive	inactive	inactive	inactive	inactive	inactive	inactive	inactive	inactive	–
O=C(CCCCCCC(=O)Nc1ccccc1)NO	inactive	inactive	2.68 µM (active)	inactive	–	inactive	inactive	inactive	–	2.39 µM (active)
COCCOC(=O)C1=C(C)NC(C)=C(C(=O)OC/C=C/c2ccccc2)C1c1cccc([N+](=O)[O-])c1 (stereo unspecified)	inactive	inactive	inactive	inactive	–	inactive	6.74 µM (active)	inactive	–	–
CC(C)C(OC(=O)c1ccccc1)C(C)(C)COC(=O)c1ccccc1 (stereo unspecified)	inactive	inactive	inactive	–	inactive	inactive	inactive	inactive	inactive	–
C=CCOC(=O)/C=C\C(=O)OCC=C	inactive	inactive	inactive	inactive	inactive	inactive	inactive	inactive	inactive	–
O=C(Nc1ccccc1)Nc1ccccc1	inactive	inactive	inactive	inactive	inactive	inactive	inactive	inactive	–	–
CC(Cl)C(Cl)Cl (stereo unspecified)	48.2 µM (active)	inactive	inactive	–	inactive	–	inactive	inactive	inactive	–
